Screening results from PubChem BioAssay.
HT1080 IDH1KD tx – toxicity to HT-1080 IDH1 knockdown cells (counter line) | HT-1080 IDH1 knockdown viability, ATP luminescence, 48 h | Potency, µM (doses to about 46.1 µM), inactives show at the highest dose activity, negative = toxicity, usual class: cytotoxic | 360,000 compounds, 2% hits | AID 686971;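 further: potency means the concentration at half of the fitted maximal effect; 0% = DMSO wells and -100% = cell-free medium wells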
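After a 2 h attachment period, IDH1KD HT-1080 cells took pin-transferred compound for 48 h at 37 °C; ATP-based luminescence after 10 min room-temperature reagent incubation reported viability.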
HT1080-NT tox – kills 2HG-producing HT-1080-NT fibrosarcoma cells | HT-1080-NT fibrosarcoma viability, CellTiter-Glo ATP luminescence, 48 h | Potency, µM (top dose mostly 46.1 µM), for inactives: at the top dose activity, negative = less viability, hits mostly cytotoxic | 360,000 compounds, 1.6% hits;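 further: NT is the 2HG producing partner of a matched IDH1 knockdown line; potency means the concentration at half of the fitted maximal effect; 0% = DMSO-treated cells and -100% = media-only wells without cells; nearly all actives have a fitted effect of over 55% in size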
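750 cells/well, RPMI + 5% FBS; 2 h settle, compound pin-transfer, 48 h at 37 degrees C. CellTiter-Glo 10 min RT, luminescence. Normalized to DMSO and media-only wells.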
uPA surface inh – blocks generation of uPA at the cell surface; cell surface uPA generation assay, qHTS; Potency, µM (highest dose often 38.3 µM), inactives show at the highest dose activity change, negative = inhibition, actives largely listed as inhibitors; 330,000 compounds, 0.31% hits; active means well fitted inhibition curve with a large enough effect; inconclusive means small, poorly fitted or top-dose-only effect; inactive means no such curve, though single readings can be large or run the other way; tested in mouse RAW 264.7 cells; further: potency means the concentration at half of the fitted maximal effect; nearly all actives have a fitted effect of over 55% in size
IL-1B inflam inh – blocks inflammasome-driven IL-1 beta release | AID 743279 | 360,000 compounds, 4.7% hits | THP-1 LPS/ATP IL-1B secretion, AlphaLISA, 16 h; active compounds read low | activity change, % at 57.5 µM; in the data active means activity change below about -50%; inconclusive means mostly about -30% to -49%
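THP-1 cells pretreated 1 hr with compounds (up to 57.5 uM final), then stimulated with LPS (250 ng/mL final) plus ATP (1.25 mM final); secreted IL-1B measured by AlphaLISA after 16 hr, decreased signal indicating inhibition.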
DT40 TDP1 no CPT – qHTS for Inhibitors of human tyrosyl-DNA phosphodiesterase 1 (TDP1): qHTS in cells in absence of CPT. DT40 Tdp1-/- hTDP1 cells, no CPT, ATP luminescence, 48 h. Potency, µM (series often up to 46.2 µM), for the others: at the highest dose activity change, negative = growth inhibition, usual class: inhibitors. AID 686978, 2013. 420,000 compounds, 15% hits; further: potency means the concentration at half of the fitted maximal effect; nearly all actives have a fitted effect of over 55% in size
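Luminescent ATP content (CellTiter-Glo) served as the growth readout. Knockout chicken DT40 cells expressing human TDP1 were exposed to compounds without camptothecin for a minimum 48 hr at 37 °C.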
DT40 TDP1 CPT – growth inhibition of DT40 Tdp1-/-;hTDP1 cells with camptothecin (screen for TDP1 inhibitors) | chicken DT40 Tdp1-/-;hTDP1 cells + 20 nM CPT, ATP luminescence, 48 h | Potency, µM (highest dose often 46.2 µM), without a hit: top-dose activity change, negative = growth inhibition, usual class: inhibitors | 420,000 compounds, 12% hits; further: potency means the concentration at half of the fitted maximal effect; nearly all actives have a fitted effect of over 55% in size
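Chicken DT40 Tdp1-/- cells complemented with human TDP1, 400 cells/well, exposed to compounds plus 20 nM camptothecin for at least 48 h at 37 C; viability read as ATP content by CellTiter-Glo luminescence.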
Active calls of the source: *; ? = inconclusive; / = no result shown; [ ] = another dose, or the depositor's remark. This is a sample that favours compounds with a hit; in the whole collection about 19% have one here. Unless noted, the call rests on the fitted dose curve; in most records, active means well fitted curve in the direction sought with a large enough effect; inconclusive means small, poorly fitted or top-dose-only effect, or another doubt; inactive means no such curve, though single readings can be large; an effect the other way counts as inactive or inconclusive. Unless noted, on the % scale 0 is the no-effect control and ±100 the full control effect.

SMILES	HT1080 IDH1KD tx	HT1080-NT tox	uPA surface inh	IL-1B inflam inh	DT40 TDP1 no CPT	DT40 TDP1 CPT
O=C1COc2ccc(-c3csc(NCCc4ccccc4)n3)cc2N1	-25%	-13%	1%	-76*	3.7µM*	16µM*
O=C(COC(=O)c1cc(Cl)ccc1O)NCCC1=CCCCC1	12%	-1%	17%	16	-18%	-18%
CCSc1nsc(NC(=O)Nc2cccc(F)c2)n1	6.5µM*	12µM*	-11%	-95*	4.1µM*	21µM*
O=C(CN1C(=O)NC2(CCCC2)C1=O)OCCOc1ccc(Br)cc1	1%	5%	-2%	-9	18µM*	15µM*
Cc1nc(-c2ccc(C)c(S(=O)(=O)N3CCC(C(=O)NCc4ccc(F)cc4)CC3)c2)no1	/	/	/	/	5.2µM*	2.6µM*
COc1ccc(N2CCN(C(=O)c3[nH]c(C(F)(F)F)nc3-c3ccccc3)CC2)cc1	?	-30%	/	21	?	?
COc1ccc(C(=O)Nc2ccc(O)c3c(=O)cc(-c4cccc(Cl)c4)oc23)cc1	?	?	-16%	49	-19%	-17%
COc1ccc(S(=O)(=O)N2CCCCC2)cc1NC(=O)c1cccc(S(=O)(=O)N2CC(C)OC(C)C2)c1 (configuration not stated)	-5%	-8%	?	-19	?	-14%
N#CC1=C(N)NC(SCC(=O)Nc2ccc(Br)cc2)=C(C#N)C12CCCCC2	?	?	-6%	?	?	26µM*
O=[N+]([O-])c1cccc(-c2nc(-c3ccccc3)c(-c3cccs3)[nH]2)c1	-29%	-4%	16%	8	?	-25%
CC(=O)Nc1cccc(NC(=O)C(=O)c2cn(CC(=O)N3CCCC3)c3ccccc23)c1	7%	0%	/	-2	?	?
Cc1nn(-c2ccccc2)c(N)c1Sc1ccccc1[N+](=O)[O-]	-15%	-8%	-5%	10	16µM*	?
O=C(CCCCCNc1nc(=S)[nH]c2ccccc12)NCCc1c[nH]c2ccccc12	4%	1%	17%	-78*	15µM*	18µM*
COC(=O)c1cccc(CSc2nc(-c3ccccc3)c(C#N)c(=O)[nH]2)c1	14%	11%	3%	36	10%	2%
Cc1ccc(NC(=O)Cn2ccn(-c3ccccc3)c(=O)c2=O)cc1	/	/	/	/	0%	-4%
CN(C)CCn1c(NC(=O)c2ccc(Cl)cc2)nc2ccccc21	11µM*	?	-13%	-20	?	?
CCn1c(=O)n(CC)c2cc(N3CCCC3)c(NC(=O)c3cc(Cl)ccc3OC)cc21	1%	15%	-6%	-64*	21µM*	16µM*
CS(=O)(=O)Nc1cccc(C2=NN(C(=O)c3ccco3)C(c3ccco3)C2)c1 (configuration not stated)	-26%	-1%	-10%	-5	?	16µM*
COc1cc(-c2cc(C)c3c(OC)ccc(OC)c3n2)cc2c1OCCN(Cc1cn(C)nc1C)C2	/	/	/	/	-22%	33%[9.04 µM]
CCc1ccccc1NC(=O)Cn1nc(CC)n2c(cc3sccc32)c1=O	/	/	/	/	?	-21%
C[C@@H]1CN([C@H](C)CO)C(=O)c2cc(NC(=O)Nc3ccc(C(F)(F)F)cc3)ccc2O[C@H]1CN(C)Cc1ccc(Cl)c(Cl)c1	?	?	-14%	-80*	21µM*	?
O=C1/C(=C/c2ccccc2)SC(=S)N1CCCC(=O)N1CCCCC1CCO (configuration not stated)	-6%	-10%	-24%	-59*	?	?
C[C@H]1COc2cccc(N3CCC[C@H]3CO)c2S(=O)(=O)N1	?	20%	/	0	-13%	-2%
COc1ccc(C(=O)NCC(=O)NCC2(N(C)C)CCCCC2)cc1OC	5%	12%	3%	2	-4%	7%
COc1cc(/C=C2\SC(=S)N(CCC(=O)NC3CCCC3)C2=O)cc(OC)c1OC	4%	1%	-4%	?	?	?
SMILES	HT1080 IDH1KD tx	HT1080-NT tox	uPA surface inh	IL-1B inflam inh	DT40 TDP1 no CPT	DT40 TDP1 CPT
Cc1cc(C)c(NC(=O)CS(=O)CC(=O)Nc2ccc(F)cc2F)c(C)c1 (configuration not stated)	-2%	-2%	-12%	-17	3%	-24%
CCCN(CC(=O)Nc1ccccc1OC)Cc1c(O)ccc2ccccc12	-12%	3%	1%	6	-7%	3%
Cc1ccc(-c2noc(C(C)NC(=O)c3ccco3)n2)cc1 (configuration not stated)	/	/	/	/	12µM*	16µM*
COC(=O)c1c(NC(=O)COc2ccc(C)cc2Br)sc2c1CCCC2	/	/	/	/	?	-17%
O=C(Nc1cccc(S(=O)(=O)N2CCCCCC2)c1)c1ccc2ccccc2n1	-3%	-2%	1%	-10	18µM*	?
CCc1nn(CC(=O)NCc2ccco2)c(=O)c2cc3c(OC)cccc3n12	/	/	/	/	-3%	-18%
COc1ccc(OCC(=O)Nc2c(C(=O)N3CCN(c4ccccc4)CC3)oc3ccccc23)cc1	/	/	/	/	-10%	?
COc1ccc(OCC(O)COc2ccc(OC)cc2)cc1	0%	-4%	5%	-14	?	-21%
CCCn1ccc2c(OCC(=O)Nc3ccc(NC(C)=O)cc3)cccc2c1=O	-1%	-3%	-2%	-13	?	?
CCCCCCCCC(c1nc2ccccc2[nH]1)N1CCN=C1c1cc2ccccc2[nH]1 (configuration not stated)	?	?	/	-66*	6.5µM*	7.3µM*
CC(C)N(c1ccccc1)c1ccc(NC(=O)COC(=O)CCN2C(=O)c3cccc([N+](=O)[O-])c3C2=O)cc1	?	-27%	4%	-24	16µM*	?
Cc1ccc(CNS(=O)(=O)c2ccc(-c3cnc(C4CC4)o3)cc2)cc1	3%	0%	0%	10	?	?
CCCOC(=O)c1c(-c2ccccc2)c(-c2ccccc2)nn(C)c1=O	/	/	/	/	15µM*	21µM*
Cc1ccc(C)c(-c2[nH]ncc2CN2CCCC(CO)(Cc3ccccc3C)C2)c1 (configuration not stated)	?	?	7%	-80*	13µM*	7.3µM*
Cc1ccc(CNS(=O)(=O)c2ccc3[nH]c4c(c3c2)CCCC4)cc1	/	/	/	/	-24%	0%
O=C(CNC(=O)OCc1ccccc1)NCC(=O)Oc1ccc([N+](=O)[O-])cc1	11%	8%	1%	-1	?	-1%
